# Paper PMC7862700, “An all-to-all approach to the identification of sequence-specific readers for epigenetic DNA modifications on cytosine”
# What was measured:
# Test in all cases: DAPPL (digital affinity profiling via proximity ligation, sequencing); 10 mM Tris-HCl pH 7.5, 50 mM NaCl, 1 mM DTT, 4% glycerol, room temperature, 30 min; GST-TFs on glutathione beads, 16-mer random dsDNA library, 0.1% formaldehyde crosslink after washing; high values mean tight binding
# Details in all cases: protein: recombinant; tags: N-terminal GST; dsDNA, one strand shown
# ELK1 = target: T1, ELK1 (Homo sapiens, UniProt P19419 1-428)
# T1 sequence: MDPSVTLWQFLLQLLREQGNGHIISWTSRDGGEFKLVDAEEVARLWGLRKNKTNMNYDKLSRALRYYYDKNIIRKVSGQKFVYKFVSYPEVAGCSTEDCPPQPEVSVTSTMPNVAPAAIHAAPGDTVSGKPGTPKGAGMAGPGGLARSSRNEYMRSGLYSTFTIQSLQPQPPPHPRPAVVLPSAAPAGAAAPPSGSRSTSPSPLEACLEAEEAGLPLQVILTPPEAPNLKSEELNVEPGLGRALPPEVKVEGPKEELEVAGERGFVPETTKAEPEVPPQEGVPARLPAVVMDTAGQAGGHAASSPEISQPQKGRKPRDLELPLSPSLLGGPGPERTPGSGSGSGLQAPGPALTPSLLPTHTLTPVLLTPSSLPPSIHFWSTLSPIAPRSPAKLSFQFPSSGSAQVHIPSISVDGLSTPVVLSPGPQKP
# Outline: (§1)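 In yeast, human transcription factors were expressed with a GST fusion, then pulled down on glutathione beads and given DNA barcodes. Pooled with a tag-only sample, they were exposed to 200 nmole of a 16-mer random double-stranded DNA library (Tris/NaCl/DTT/glycerol buffer, room temperature, 30 min), washed, crosslinked with 0.1% formaldehyde, proximity-ligated using BsaI/T4 ligase for 1 h at 37 °C, PCR-amplified and read on an Illumina NextSeq500. Each hexamer's frequency of reads for a factor, divided by the matching frequency for the tag-only sample, gives the binding signal.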
# GABPA = target: T2, GABPA (Homo sapiens, UniProt Q06546 1-454)
# T2 sequence: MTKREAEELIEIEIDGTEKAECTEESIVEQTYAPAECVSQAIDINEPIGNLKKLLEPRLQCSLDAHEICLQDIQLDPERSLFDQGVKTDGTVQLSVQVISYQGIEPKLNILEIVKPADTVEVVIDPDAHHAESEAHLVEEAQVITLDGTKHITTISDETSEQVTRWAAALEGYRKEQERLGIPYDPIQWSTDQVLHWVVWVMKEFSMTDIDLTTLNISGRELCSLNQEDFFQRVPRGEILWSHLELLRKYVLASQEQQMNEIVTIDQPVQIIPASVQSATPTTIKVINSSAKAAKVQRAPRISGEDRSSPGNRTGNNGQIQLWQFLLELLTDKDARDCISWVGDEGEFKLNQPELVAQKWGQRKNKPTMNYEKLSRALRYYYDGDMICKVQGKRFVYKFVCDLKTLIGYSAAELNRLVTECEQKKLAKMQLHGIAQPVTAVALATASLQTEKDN
# Outline: as §1
# ELF1 = ELF1 (Homo sapiens, UniProt P32519 1-619)
# Outline: as §1
# SPIB = SPIB (Homo sapiens, UniProt Q01892 1-262)
# Outline: as §1
# ELK3 = target: T3, ELK3 (Homo sapiens, UniProt P41970 1-407)
# T3 sequence: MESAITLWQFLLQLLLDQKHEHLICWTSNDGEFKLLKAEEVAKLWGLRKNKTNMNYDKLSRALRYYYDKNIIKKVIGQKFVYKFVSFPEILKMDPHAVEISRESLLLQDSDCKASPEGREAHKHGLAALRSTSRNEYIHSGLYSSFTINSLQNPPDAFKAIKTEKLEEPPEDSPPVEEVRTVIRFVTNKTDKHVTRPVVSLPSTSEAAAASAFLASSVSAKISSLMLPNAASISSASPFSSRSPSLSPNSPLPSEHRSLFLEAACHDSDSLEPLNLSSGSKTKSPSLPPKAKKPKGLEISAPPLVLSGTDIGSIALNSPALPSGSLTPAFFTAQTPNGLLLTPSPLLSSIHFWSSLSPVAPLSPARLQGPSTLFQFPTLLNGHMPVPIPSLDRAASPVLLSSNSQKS
# Outline: as §1
# SPIC = target: T4, SPIC (Homo sapiens, UniProt Q8N5J4 1-248)
# T4 sequence: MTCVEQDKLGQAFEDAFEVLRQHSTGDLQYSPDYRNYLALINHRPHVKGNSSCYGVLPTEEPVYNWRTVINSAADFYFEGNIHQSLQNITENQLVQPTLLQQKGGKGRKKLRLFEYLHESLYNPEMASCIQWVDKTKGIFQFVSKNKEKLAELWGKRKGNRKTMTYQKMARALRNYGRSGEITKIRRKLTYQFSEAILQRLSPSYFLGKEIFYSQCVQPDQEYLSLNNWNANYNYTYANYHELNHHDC
# Outline: as §1
# ELK4 = target: T5, ELK4 (Homo sapiens, UniProt P28324-2 1-405)
# T5 sequence: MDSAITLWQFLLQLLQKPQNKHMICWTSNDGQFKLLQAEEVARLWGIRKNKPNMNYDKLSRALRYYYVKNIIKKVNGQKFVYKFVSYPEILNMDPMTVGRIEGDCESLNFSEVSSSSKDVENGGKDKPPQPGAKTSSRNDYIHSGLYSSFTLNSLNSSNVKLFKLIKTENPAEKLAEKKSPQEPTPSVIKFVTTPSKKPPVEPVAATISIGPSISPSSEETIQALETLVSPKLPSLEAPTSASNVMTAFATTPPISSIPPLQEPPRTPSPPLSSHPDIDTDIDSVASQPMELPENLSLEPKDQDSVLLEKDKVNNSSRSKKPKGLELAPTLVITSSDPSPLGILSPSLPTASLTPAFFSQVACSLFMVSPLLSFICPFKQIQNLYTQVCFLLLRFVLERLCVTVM
# Outline: as §1
# ERF = target: T6, ERF (Homo sapiens, UniProt P50548 1-548)
# T6 sequence: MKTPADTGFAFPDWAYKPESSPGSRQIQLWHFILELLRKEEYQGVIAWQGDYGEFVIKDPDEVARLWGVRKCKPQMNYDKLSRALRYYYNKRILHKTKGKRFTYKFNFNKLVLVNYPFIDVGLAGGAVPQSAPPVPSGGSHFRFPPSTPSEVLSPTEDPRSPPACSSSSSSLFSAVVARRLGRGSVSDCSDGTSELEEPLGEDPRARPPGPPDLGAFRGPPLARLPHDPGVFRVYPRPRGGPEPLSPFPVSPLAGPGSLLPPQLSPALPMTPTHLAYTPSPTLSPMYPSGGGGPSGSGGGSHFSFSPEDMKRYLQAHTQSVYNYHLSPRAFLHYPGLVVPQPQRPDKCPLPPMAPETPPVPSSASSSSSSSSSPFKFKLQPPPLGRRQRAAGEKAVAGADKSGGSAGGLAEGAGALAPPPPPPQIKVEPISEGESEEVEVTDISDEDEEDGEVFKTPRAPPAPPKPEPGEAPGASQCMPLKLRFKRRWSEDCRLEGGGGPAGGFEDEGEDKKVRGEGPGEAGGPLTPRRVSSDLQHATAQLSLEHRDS
# Outline: as §1
# ETV3L = target: T7, ETV3L (Homo sapiens, UniProt Q6ZN32 1-361)
# T7 sequence: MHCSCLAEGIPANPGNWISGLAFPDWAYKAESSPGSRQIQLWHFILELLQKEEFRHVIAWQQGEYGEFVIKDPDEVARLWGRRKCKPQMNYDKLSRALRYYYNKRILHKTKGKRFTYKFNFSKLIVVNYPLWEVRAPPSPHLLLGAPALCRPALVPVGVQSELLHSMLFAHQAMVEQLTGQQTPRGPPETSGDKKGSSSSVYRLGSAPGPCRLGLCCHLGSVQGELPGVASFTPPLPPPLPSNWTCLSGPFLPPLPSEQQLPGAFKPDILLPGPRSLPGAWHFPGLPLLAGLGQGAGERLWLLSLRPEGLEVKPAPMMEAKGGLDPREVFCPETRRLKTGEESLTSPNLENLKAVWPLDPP
# Outline: as §1
# ETS2 = target: T8, ETS2 (Homo sapiens, UniProt P15036 1-469)
# T8 sequence: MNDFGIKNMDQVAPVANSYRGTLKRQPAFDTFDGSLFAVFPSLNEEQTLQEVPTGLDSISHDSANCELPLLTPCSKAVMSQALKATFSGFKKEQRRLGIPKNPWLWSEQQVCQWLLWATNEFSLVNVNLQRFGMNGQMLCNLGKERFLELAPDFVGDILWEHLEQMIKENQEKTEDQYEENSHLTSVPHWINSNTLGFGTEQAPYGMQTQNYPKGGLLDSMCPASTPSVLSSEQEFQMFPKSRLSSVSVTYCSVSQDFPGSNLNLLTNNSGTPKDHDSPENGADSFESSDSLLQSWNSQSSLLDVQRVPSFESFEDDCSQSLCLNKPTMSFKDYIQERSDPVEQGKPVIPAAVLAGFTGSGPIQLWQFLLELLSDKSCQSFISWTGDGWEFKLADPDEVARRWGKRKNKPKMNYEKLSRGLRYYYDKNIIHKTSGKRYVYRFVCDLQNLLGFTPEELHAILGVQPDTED
# Outline: as §1
# SPDEF = target: T9, SPDEF (Homo sapiens, UniProt O95238 1-335)
# T9 sequence: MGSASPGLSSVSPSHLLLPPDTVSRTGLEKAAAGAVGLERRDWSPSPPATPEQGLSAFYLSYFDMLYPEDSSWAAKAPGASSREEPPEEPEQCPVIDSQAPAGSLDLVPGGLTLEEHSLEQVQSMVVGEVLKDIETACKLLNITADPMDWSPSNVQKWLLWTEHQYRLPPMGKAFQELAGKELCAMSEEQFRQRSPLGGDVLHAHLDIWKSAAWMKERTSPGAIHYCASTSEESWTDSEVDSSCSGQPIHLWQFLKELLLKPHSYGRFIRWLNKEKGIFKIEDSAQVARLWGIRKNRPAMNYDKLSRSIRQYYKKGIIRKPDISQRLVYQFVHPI
# Outline: as §1
# ELF4 = ELF4 (Homo sapiens, UniProt Q99607 1-663)
# Outline: as §1
# ELF3 = target: T10, ELF3 (Homo sapiens, UniProt P78545 1-371)
# T10 sequence: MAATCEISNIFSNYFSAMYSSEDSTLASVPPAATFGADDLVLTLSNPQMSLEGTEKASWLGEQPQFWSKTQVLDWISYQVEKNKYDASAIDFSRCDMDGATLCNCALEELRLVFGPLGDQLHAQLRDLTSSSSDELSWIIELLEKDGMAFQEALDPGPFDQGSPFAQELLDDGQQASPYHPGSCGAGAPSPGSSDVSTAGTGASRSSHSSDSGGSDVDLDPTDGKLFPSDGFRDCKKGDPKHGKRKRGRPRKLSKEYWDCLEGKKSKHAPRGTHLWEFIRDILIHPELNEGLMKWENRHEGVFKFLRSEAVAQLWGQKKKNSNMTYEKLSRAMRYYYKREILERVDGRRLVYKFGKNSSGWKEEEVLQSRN
# Outline: as §1
# ETV3 = target: T11, ETV3 (Homo sapiens, UniProt P41162-2 1-143)
# T11 sequence: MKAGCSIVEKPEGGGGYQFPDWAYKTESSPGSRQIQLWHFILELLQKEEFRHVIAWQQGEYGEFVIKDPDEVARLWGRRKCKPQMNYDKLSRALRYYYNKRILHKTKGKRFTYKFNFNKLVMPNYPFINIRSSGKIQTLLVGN
# Outline: as §1
# Sequence of SPIB (Q01892 whole entry): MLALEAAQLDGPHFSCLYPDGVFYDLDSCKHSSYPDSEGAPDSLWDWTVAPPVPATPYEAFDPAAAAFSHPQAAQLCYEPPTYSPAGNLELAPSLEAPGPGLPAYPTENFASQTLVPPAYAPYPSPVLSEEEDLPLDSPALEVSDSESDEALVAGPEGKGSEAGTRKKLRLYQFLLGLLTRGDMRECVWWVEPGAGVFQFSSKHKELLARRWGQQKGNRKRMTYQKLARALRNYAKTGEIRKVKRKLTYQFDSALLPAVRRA
# Sequence of ELF4 (Q99607 whole entry): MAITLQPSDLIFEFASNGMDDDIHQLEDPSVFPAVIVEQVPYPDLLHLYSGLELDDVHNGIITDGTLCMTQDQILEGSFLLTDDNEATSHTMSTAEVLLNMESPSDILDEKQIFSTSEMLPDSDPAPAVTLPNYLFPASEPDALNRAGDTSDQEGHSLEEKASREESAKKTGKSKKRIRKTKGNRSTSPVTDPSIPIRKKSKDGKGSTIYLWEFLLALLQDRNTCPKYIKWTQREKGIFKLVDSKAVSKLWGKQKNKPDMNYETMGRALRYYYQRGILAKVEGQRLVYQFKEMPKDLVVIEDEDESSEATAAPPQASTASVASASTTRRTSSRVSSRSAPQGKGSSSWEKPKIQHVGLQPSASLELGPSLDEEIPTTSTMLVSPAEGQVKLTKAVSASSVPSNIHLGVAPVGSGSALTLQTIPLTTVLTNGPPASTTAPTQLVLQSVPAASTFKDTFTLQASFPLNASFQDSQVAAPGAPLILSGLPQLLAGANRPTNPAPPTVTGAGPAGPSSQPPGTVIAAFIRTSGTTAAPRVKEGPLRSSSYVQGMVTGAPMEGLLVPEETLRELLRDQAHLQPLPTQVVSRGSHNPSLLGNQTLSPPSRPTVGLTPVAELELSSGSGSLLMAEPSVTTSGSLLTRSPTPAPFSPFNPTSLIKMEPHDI
# Sequence of ELF1 (P32519 whole entry): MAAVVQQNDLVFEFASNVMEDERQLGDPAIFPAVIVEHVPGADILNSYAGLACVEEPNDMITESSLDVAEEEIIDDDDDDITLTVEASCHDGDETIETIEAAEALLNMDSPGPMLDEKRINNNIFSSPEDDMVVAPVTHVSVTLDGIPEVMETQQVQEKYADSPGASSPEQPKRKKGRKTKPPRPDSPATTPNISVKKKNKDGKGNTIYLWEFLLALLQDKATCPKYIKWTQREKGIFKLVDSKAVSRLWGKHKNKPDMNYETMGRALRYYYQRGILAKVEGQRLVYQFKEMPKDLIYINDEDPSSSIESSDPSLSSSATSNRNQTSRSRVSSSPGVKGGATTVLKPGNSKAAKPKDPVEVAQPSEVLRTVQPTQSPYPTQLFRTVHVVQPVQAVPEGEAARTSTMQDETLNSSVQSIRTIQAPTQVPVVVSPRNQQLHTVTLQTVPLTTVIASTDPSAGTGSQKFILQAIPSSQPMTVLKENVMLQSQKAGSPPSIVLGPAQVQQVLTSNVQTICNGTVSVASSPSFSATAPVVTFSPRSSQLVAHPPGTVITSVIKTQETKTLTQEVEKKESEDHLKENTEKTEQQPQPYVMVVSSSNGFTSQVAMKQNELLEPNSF
Sequence,binding signal (ELK1),binding signal (GABPA),binding signal (ELF1),binding signal (SPIB),binding signal (ELK3),binding signal (SPIC),binding signal (ELK4),binding signal (ERF),binding signal (ETV3L),binding signal (ETS2),binding signal (SPDEF),binding signal (ELF4),binding signal (ELF3),binding signal (ETV3)
GTATTG,"1.01 fold enrichment (6-mer frequency, TF over GST control)","1.04 fold enrichment (6-mer frequency, TF over GST control)","1.04 fold enrichment (6-mer frequency, TF over GST control)","1.1 fold enrichment (6-mer frequency, TF over GST control)","1.08 fold enrichment (6-mer frequency, TF over GST control)","1.11 fold enrichment (6-mer frequency, TF over GST control)","1.05 fold enrichment (6-mer frequency, TF over GST control)","1 fold enrichment (6-mer frequency, TF over GST control)","1.01 fold enrichment (6-mer frequency, TF over GST control)","1 fold enrichment (6-mer frequency, TF over GST control)","1 fold enrichment (6-mer frequency, TF over GST control)",–,–,–
GTATGA,–,–,–,"1.05 fold enrichment (6-mer frequency, TF over GST control)",–,"1.09 fold enrichment (6-mer frequency, TF over GST control)","1.01 fold enrichment (6-mer frequency, TF over GST control)",–,–,"1.01 fold enrichment (6-mer frequency, TF over GST control)",–,"1.03 fold enrichment (6-mer frequency, TF over GST control)","1.02 fold enrichment (6-mer frequency, TF over GST control)","1.02 fold enrichment (6-mer frequency, TF over GST control)"
